HT1080 IDH1KD tx = qHTS for induction of synthetic lethality in tumor cells producing 2HG: qHTS for the HT-1080-IDH1KD cell line; HT-1080 IDH1 knockdown viability, ATP luminescence, 48 h; Potency, µM (series often up to 46.1 µM), for inactives: top-dose activity, negative = toxicity, most hits filed as cytotoxic; 360,000 compounds, 2% hits;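 further: 0% = DMSO wells and -100% = cell-free medium wells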
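In this qHTS, HT-1080 cells depleted of IDH1 are exposed for 48 h at 37 °C to compound titrations. Toxicity is scored from CellTiter-Glo luminescence, with DMSO as full viability and medium alone as none.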
MCF10A rerep = A quantitative high throughput screen for small molecules that induce DNA re-replication in MCF 10a normal breast cells; MCF 10A DNA re-replication, Hoechst nuclear intensity, 48 h; Potency, µM (titrated, usually from 46.1 µM), for inactives: top-dose activity, positive = re-replication, most hits filed as activators; 350,000 compounds, 2.9% hits; AID 624296, 2012; further: % of control where 0% means no effect; nearly all actives have a fitted effect of over 50% in size
KB-3-1 tox = qHTS assay for MDR1-selective chemotherapeutics: Primary screen using the parental adenocarcinoma cell KB-3-1 | KB-3-1 viability, CellTiter-Glo ATP luminescence, 72 h | Potency, µM (top dose mostly 46.1 µM), most hits filed as cytotoxic | 400,000 compounds, 1.4% hits; further: on the % scale 0 is the no-effect control and ±100 the full control effect; nearly all actives have a fitted effect of over 60% in size
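Using CellTiter-Glo luminescence, growth of non-resistant KB-3-1 adenocarcinoma cells is assessed 72 h after pin-tool compound addition at 37 °C. Normalized responses across the concentration series yield fitted curves.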
SW480 rereplic = A quantitative high throughput screen for small molecules that induce DNA re-replication in SW480 colon adenocarcinoma cells; SW480 DNA re-replication, Hoechst DNA content imaging, 48 h; Potency, µM (titrated, usually from 46.1 µM), for the others: at the top dose re-replication activation, hits mostly activators; 340,000 compounds, 1.8% hits; further: % of control where 0% means no effect; nearly all actives have a fitted effect of over 55% in size
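Compounds, transferred as 23 nL by pin tool, were incubated with cells for 48 hr; DNA content per nucleus was then quantified by Hoechst staining and fluorescence plate imaging.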
HT1080NT lethal = qHTS for induction of synthetic lethality in tumor cells producing 2HG: qHTS for the HT-1080-NT fibrosarcoma cell line. HT-1080-NT fibrosarcoma viability, CellTiter-Glo ATP luminescence, 48 h. Potency, µM (doses to about 46.1 µM), inactives show top-dose activity, negative = less viability, usual class: cytotoxic. 360,000 compounds, 1.6% hits;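 further: NT is the 2HG producing partner of a matched IDH1 knockdown line; 0% = DMSO-treated cells and -100% = media-only wells without cells; nearly all actives have a fitted effect of over 55% in size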
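Luminescent CellTiter-Glo readout after 48 hours of compound exposure at 37 degrees C defined viability of HT-1080-NT cells. Activity was normalized to DMSO wells and cell-free media wells; concentration-response curves were fitted and assigned curve classes.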
KB-V1 cytotox = qHTS assay for MDR1-selective chemotherapeutics: Primary screen using the drug-selected MDR subline cells KB-V1; Potency, µM (doses to about 46.1 µM), actives largely listed as cytotoxic; 400,000 compounds, 3.4% hits; AID 1347076, 2019; KB-V1 MDR cells viability, CellTiter-Glo, 72 h; further: on the % scale 0 is the no-effect control and ±100 the full control effect; nearly all actives have a fitted effect of over 60% in size
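KB-V1 MDR subline cells in DMEM (phenol-red free, 10% FBS) exposed to compounds in qHTS concentration series for 72 h at 37 degrees C. Viability read by CellTiter-Glo luminescence; concentration-effect curves fitted after normalization and correction.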
* marks the source's active call; other numbers are inactive results; i = inactive; ? = inconclusive; · = no result given; [ ] = another dose, or the depositor's remark. In the library only some 7.9% were active in any assay of this set; here they are far more common. The call rests on the fitted dose curve; in most records, active means well fitted curve in the direction sought with a large enough effect; inconclusive means small, poorly fitted or top-dose-only effect, or another doubt; inactive means no such curve, though single readings can be large; an effect the other way counts as inactive or inconclusive. Potency means the concentration at half of the fitted maximal effect.

SMILES	HT1080 IDH1KD tx	MCF10A rerep	KB-3-1 tox	SW480 rereplic	HT1080NT lethal	KB-V1 cytotox
Cc1cccc(N2CCN(C(=O)Cc3cn(C)c4ccccc34)CC2)c1C	?	18.4µM*	?	?	?	18.4µM*
CC(=O)C1=NN(c2ccccc2)C(c2cccs2)N1c1ccc(N(C)C)cc1 (configuration not stated)	2.51µM*	?	?	?	7.08µM*	i
O=C1C(=O)c2c(ccc3ccccc23)-c2ccccc21	1.84µM*	1.84µM*	4.11µM*	9.2µM*	4.61µM*	4.11µM*
COc1cccc(-c2nc(=S)c3c(n2Cc2ccco2)CCCC3)c1	?	20.6µM*	i	14.2%	?	i
CCC(CO)Oc1cc(NCc2ccncc2)c2ncn(C(C)C)c2c1 (configuration not stated)	0.0%	18.0%	i	3.0%	11.2%	i
O=Cc1ccc(Oc2nc(Cl)ncc2F)cc1	-19.0%	15.4%	i	?	-0.2%	?
COc1ccc(S(=O)(=O)N2CCOC2CNC(=O)C(=O)NCCc2ccc(OC)c(OC)c2)cc1 (configuration not stated)	-10.4%	9.7%	?	12.3%	-2.4%	18.4µM*
CCN(CC)CCN(C(=O)/C=C/c1cccs1)c1nc2ccc(OC)cc2s1	0.5%	0.1%	i	-1.2%	1.3%	i
N#CCCN(C(=O)COC(=O)c1cc2ccccc2oc1=O)c1ccccc1	-0.7%	-0.8%	i	-1.3%	-9.6%	i
CCOCc1nnc(NC(=O)c2c(-c3ccccc3)noc2C)s1	-3.5%	-0.1%	i	-7.0%	-2.2%	i
COc1ccc(C(C)=O)cc1CSc1nnnn1-c1ccc(O)cc1	0.2%	4.2%	i	-16.1%	19.4%	?
O=C1CC(N2CCOCC2)C(=O)N1CCN1C(=O)CC(N2CCOCC2)C1=O (configuration not stated)	-3.7%	0.1%	i	-1.1%	-1.3%	i
COc1ccc(N(Cc2cc(=O)[nH]c3ccccc23)C(=O)CCl)cc1	23.1µM*	?	?	3.26µM*	3.26µM*	?
Cn1nc(-c2ccccn2)nc2c(=O)n(C)c(=O)nc1-2	1.64µM*	2.91µM*	?	0.82µM*	1.84µM*	i
Cc1sc2nc(SCc3ccccc3)n(Cc3ccco3)c(=O)c2c1C	8.1%	9.2µM*	i	6.2%	-2.2%	i
CCc1cccc(NC(=O)Cn2ncc3c([nH]c4ccc(C)cc43)c2=O)c1	·	·	i	·	·	i
CCc1ccc(/C=C(/C#N)c2nc(-c3ccc(C)cc3)cs2)cc1	·	·	i	·	·	?
CCCCOc1ccc(C(=O)Nc2cccc(C)n2)cc1	3.2%	?	?	-5.2%	-6.3%	16.4µM*
O=C(NNc1cc(N2CCOCC2)nc(N2CCOCC2)n1)c1ccc(Cl)c(Cl)c1	1.8%	-44.1%	i	107.4%	4.2%	11.6µM*
CCOC(=O)C1=C(COC(=O)COc2ccccc2OCC)NC(=O)NC1C (configuration not stated)	-0.5%	-2.7%	i	-0.1%	-1.3%	i
Cc1cccc(NC(=O)C2CCN(c3nccc(C)n3)CC2)c1	5.0%	-4.2%	i	-3.6%	5.9%	14.6µM*
CCC(C(=O)NCCN1CCOCC1)n1nc(C)n2c(cc3sccc32)c1=O (configuration not stated)	4.1%	2.0%	i	0.9%	-0.5%	i
CCOc1ccc(C(=O)NC2C(=O)N3C(C(=O)O)=C(COC(C)=O)CSC23)cc1OCC (configuration not stated)	-5.7%	16.4µM*	i	-8.7%	-2.2%	i
CC(C)(C)N(NC(=O)Nc1ccc(Cl)c(Cl)c1)C(=O)c1ccccc1	18.4µM*	?	?	-3.3%[9.22 µM]	20.6µM*	23.1µM*
CC(C(=O)NC(=O)NC1CCCCC1)N1CCN(C(c2ccccc2)c2ccccc2)CC1 (configuration not stated)	6.1%	1.9%	?	0.4%	-1.5%	9.2µM*
SMILES	HT1080 IDH1KD tx	MCF10A rerep	KB-3-1 tox	SW480 rereplic	HT1080NT lethal	KB-V1 cytotox
CC1CCCCC1NC1=NCCS1 (configuration not stated)	15.8%	0.7%	i	-5.6%	17.4%	i
CC(C)NC(=S)N/N=C/c1cccs1	-13.2%	2.9%	i	6.0%	-2.3%	i
Cc1nn(Cc2ccc(Cl)c(Cl)c2)c(C)c1NC(=O)c1cn(-c2ccccc2)nc1-c1ccccc1	12.1%	5.4%	i	18.5%	3.0%	?
Cc1ccc(CC2CC(=O)N(c3ccc(Cl)cn3)C2=O)cc1 (configuration not stated)	10.5%	3.9%	i	-5.9%	3.4%	i
COc1cc2oc3cc(C#Cc4ccc(N)cc4)ccc3c(=O)c2cc1OC	-13.6%	9.2µM*	i	9.2µM*	-19.0%	i
Clc1cccc(Cc2c(-c3ccco3)nc3ccc(Cl)cn23)c1	18.4µM*	·	i	·	23.1µM*	i
CC(CCc1ccccc1)NC(=O)c1cc2sccc2n1C (configuration not stated)	-1.1%	14.6µM*	i	?	-3.2%	?
Cn1c(=O)c2c(ncn2CC(=O)Nc2nc(-c3ccc(F)c(F)c3)cs2)n(C)c1=O	7.7%	?	i	?	0.0%	?
COc1ccc(COc2cc(-c3cccc(OC)c3)nc3ccc(NC(=O)c4ccc(N(C)C)cc4)cc23)cc1	6.51µM*	5.8µM*	4.61µM*	9.2µM*	?	i
N#C/C(=C\c1ccc(Br)s1)C(=O)N1CCN(c2ccccc2)CC1	13.7%	?	i	0.0%	8.1%	18.4µM*
Cc1nn(-c2ccccc2)c(C)c1C(=O)OCC(=O)N1CCN(S(=O)(=O)c2ccccc2)CC1	-6.7%	-0.1%	i	9.0%	16.8%	?
Cc1ccc(NC(=O)CCC(=O)OCCCC(F)(F)C(F)(F)F)cc1	10.1%	-1.6%	i	2.2%	9.3%	i
